In PubChem BioAssay AID1159580 (chemical genetic matrix, 2015):
Several values for one entry are separate records, joined by “and”; a condition that tells them apart may be missing. Equal values may be shown once. About 2,000 (36%) of roughly 5,500 compounds were called active. About 18% were inconclusive and are not listed. No stated cut-off is given here; in the data, active means normalized growth mostly below about 0.91 (no sharp cut-off); inconclusive means no clear call, values can overlap the other calls; inactive means mostly above about 0.92. The list shows a part of the results.

Experiment: chemical genetic growth profiling, strain panel (AID 1159580);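 further: tested at 20 µM; growth read once vehicle control cultures reached saturation at 30 °C; 1 = growth at the plate median or of vehicle wells; lower values mean less growth of the strain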
Settings: S. cerevisiae deletion strains, growth OD

Measured: normalized growth

C[N+]1(C)C2CC(OC(=O)[C@@H](CO)c3ccccc3)CC1C1OC12 (some centres not stated)
inactive: locus YAL021C, strain ccr4, hits give low values 0.987 | locus YAL026C, strain drs2, hits give low values 0.999 | locus YAL030W, strain snc1, hits give low values 0.968 | locus YBL061C, strain skt5, hits give low values 0.98 | locus YBR009C, strain hhf1, hits give low values 0.955 | locus YBR021W, strain FUR4, hits give low values 1.04 | locus YBR023C, strain chs3, hits give low values 0.958 | locus YBR171W, strain sec66, hits give low values 0.951 | locus YBR229C, strain ROT2, hits give low values 1.01 | locus YBR231C, strain swc5, hits give low values 0.982 | locus YBR279W, strain paf1, hits give low values 0.986 | locus YCL011C, strain gbp2, hits give low values 0.923 | locus YCL016C, strain dcc1, hits give low values 0.932 | locus YCL029C, strain bik1, hits give low values 1 | locus YCL061C, strain MRC1, hits give low values 0.977 | locus YCL069W, strain vba3, hits give low values 0.974 | locus YCR088W, strain abp1, hits give low values 0.989 | locus YDL005C, strain med2, hits give low values 0.989 | locus YDL035C, strain GPR1, hits give low values 1.02 | locus YDL040C, strain nat1, hits give low values 0.994 | locus YDL074C, strain BRE1, hits give low values 1.05 | locus YDL101C, strain DUN1, hits give low values 1.01 | locus YDL185W, strain tfp1, hits give low values 1.01 | locus YDL192W, strain arf1, hits give low values 1.03 | locus YDR001C, strain nth1, hits give low values 0.975 | locus YDR069C, strain doa4, hits give low values 0.977 | locus YDR101C, strain arx1, hits give low values 0.99 | locus YDR137W, strain rgp1, hits give low values 0.924 | locus YDR159W, strain sac3, hits give low values 1 | locus YDR162C, strain NBP2, hits give low values 1.02 | locus YDR195W, strain ref2 1.01 | locus YDR297W, strain sur2, hits give low values 0.976 | locus YDR318W, strain mcm21, hits give low values 1.03 | locus YDR334W, strain swr1, hits give low values 0.933 | locus YDR335W, strain msn5, hits give low values 0.968 | locus YDR388W, hits give low values 1.01 | locus YDR392W, strain spt3, hits give low values 0.934 | locus YDR502C, strain sam2, hits give low values 1.03 | locus YEL003W, strain gim4, hits give low values 0.996 | locus YEL037C, strain rad23, hits give low values 0.982 | locus YEL061C, strain CIN8 (second series), hits give low values 0.98 | locus YEL061C, strain CIN8, hits give low values 1.05 | locus YER015W, strain faa2, hits give low values 0.986 | locus YER016W, strain bim1, hits give low values 0.997 | locus YER110C, hits give low values 1.02 | locus YER111C, strain swi4, hits give low values 0.985 | locus YER155C, strain BEM2 (second series), hits give low values 1.02 | locus YER155C, strain BEM2, hits give low values 1.01 | locus YER167W, strain BCK2, hits give low values 1.03 | locus YFR010W, strain ubp6, hits give low values 0.978 | locus YGL078C, strain dbp3, hits give low values 1.01 | locus YGL086W, strain mad1, hits give low values 1 | locus YGL167C, strain pmr1, hits give low values 0.964 | locus YGL173C, strain kem1, hits give low values 0.969 | locus YGL227W, strain vid30, hits give low values 0.978 | locus YGL240W, strain doc1, hits give low values 1 | locus YGL248W, strain PDE1, hits give low values 1.01 | locus YGL253W, strain hxk2, hits give low values 0.97 | locus YGR135W, strain pre9, hits give low values 1.06 | locus YGR229C, strain SMI1, hits give low values 1.05 | locus YGR252W, strain gcn5, hits give low values 1.05 | locus YHR013C, strain ard1, hits give low values 0.957 | locus YHR027C, strain rpn1, hits give low values 0.957 | locus YHR030C, strain SLT2, hits give low values 1.02 and 1.03 | locus YHR079C, strain IRE1 (second series), hits give low values 1.02 | locus YHR079C, strain IRE1, hits give low values 1.03 | locus YHR094C, strain hxt1, hits give low values 1.01 | locus YHR129C, strain ARP1, hits give low values 1.01 | locus YHR142W, strain chs7, hits give low values 0.916 | locus YHR200W, strain rpn10, hits give low values 1.02 | locus YIL066C, strain RNR3, hits give low values 1.01 | locus YIL073C, strain SPO22, hits give low values 1.07 | locus YIL125W, strain kgd1, hits give low values 1.01 | locus YIR030C, strain dcg1, hits give low values 1.02 | locus YJL092W, strain hpr5, hits give low values 0.969 | locus YJL095W, strain BCK1 (second series), hits give low values 0.974 | locus YJL095W, strain BCK1, hits give low values 1.02 and 1.01 | locus YJL115W, strain asf1, hits give low values 0.958 | locus YJL129C, strain trk1, hits give low values 0.976 | locus YJL134W, strain LCB3, hits give low values 1 | locus YJL154C, strain vps35, hits give low values 0.975 | locus YJL164C, strain tpk1, hits give low values 1 | locus YJL166W, strain qcr8, hits give low values 0.959 | locus YJL168C, strain set2, hits give low values 1.01 | locus YJL187C, strain SWE1 (second series), hits give low values 1.01 | locus YJL187C, strain SWE1, hits give low values 0.976 | locus YJR043C, strain POL32, hits give low values 1.02
